From PubChem BioAssay
Calls of active or inactive are those of the source. Unless noted, the rule behind the calls is not given here.

What was measured:
[1] = compound effects on lung adenocarcinoma cell viability – A549, calcein-AM fluorescence, 48 h, basal, profiling panel (AID 1162); details: higher = more signal; note: test concentration not given here
[2] = compound effects on differentiated 3T3-L1 adipocyte viability – cell-based, 3T3-L1 adipocytes, calcein-AM fluorescence, 48 h, basal, profiling panel (AID 1163); details: 3T3-L1 adipocytes viability, higher = more signal; note: test concentration not given here
[3] = compound effects on hepatocellular carcinoma cell viability – HepG2, calcein-AM fluorescence, 48 h, basal, profiling panel (AID 1164); details: higher = more signal; note: test concentration not given here
[4] = compound effects on multiple myeloma cell viability – MM1S, calcein-AM fluorescence, 48 h, basal, profiling panel (AID 1165); details: higher = more signal;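 note: viability of MM1S multiple myeloma cells under basal unstimulated conditions; test concentration not given here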
[5] = calcein-AM signal in unstimulated myeloma cells – cell-based, calcein-AM fluorescence, 48 h, PK04 Diversity Set, profiling panel (AID 1166); details: RPMI8226 myeloma viability, higher = more signal;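 note: cells grown under basal conditions without added stimulus; test concentration not given here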
[6] = JC-1 mitochondrial signal, unstimulated HepG2 cells – cell-based, JC-1 fluorescence, 24 h, 100 nL compound, profiling panel (AID 1167); details: HepG2 mitochondrial potential, higher = more signal; note: test concentration not given here
[7] = JC-1 mitochondrial signal, unstimulated adipocytes – cell-based, JC-1 fluorescence, 3T3-L1 adipocytes, 24 h, 100 nL compound, profiling panel (AID 1168); details: JC-1 mitochondrial fluorescence, higher = more signal, called active from +8 up or from −8 down; note: test concentration not given here
[8] = JC-1 mitochondrial signal, unstimulated myeloma cells – cell-based, JC-1 fluorescence, RPMI8226, 24 h, 100 nL compound, profiling panel (AID 1169); details: JC-1 mitochondrial potential fluorescence, higher = more signal; note: test concentration not given here
[9] = JC-1 mitochondrial signal, unstimulated MM1S myeloma – cell-based, JC-1 fluorescence, 24 h, 100 nL compound, profiling panel (AID 1170); details: MM1S mitochondrial potential, higher = more signal; note: test concentration not given here
[10] = resazurin metabolic signal in A549 cells – cell-based, resazurin fluorescence, 24 h, PK04 Diversity Set, profiling panel (AID 1171); details: A549 viability, higher = more signal, called active from +8 up or from −8 down; note: test concentration not given here
[11] = resazurin metabolic signal in HepG2 cells – cell-based, resazurin fluorescence, 24 h, PK04 Diversity Set, profiling panel (AID 1172); details: HepG2 viability, higher = more signal; note: test concentration not given here
[12] = budding yeast growth changes without added modifier – OD600, strain BY4716, 24 h, basal condition, primary screen (AID 1173); details: S. cerevisiae BY4716 growth, OD600, 24 h; higher = more signal, called active from +8 up or from −8 down
[13] = viability profiling in MM1S myeloma cells – cell-based, resazurin fluorescence, basal, 24 h, PK04 Diversity Set, profiling panel (AID 1174); details: higher = more signal, called active from +8 up or from −8 down; note: test concentration not given here
[14] = target: Dihydroorotate dehydrogenase (quinone), mitochondrial (Plasmodium falciparum (isolate 3D7)) (UniProt Q08210); assay: inhibition of P. falciparum DHODH – biochemical, C-terminal His tag, absorbance 600 nm, primary screen (AID 1175); details: PfDHODH enzyme, DCIP absorbance 600 nm; higher = more signal, called active from +8 up or from −8 down;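 note: recombinant parasite enzyme with a five histidine tag at its C terminus; test concentration not given here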
[15] = inhibition of PAO1 biofilm formation – strain PAO1, LB-PBS medium, absorbance 600 nm, primary screen (AID 1176); note: test concentration not given here; details: P. aeruginosa PAO1 growth/biofilm, A600, 12 h; higher = more signal
[16] = growth modulation of vineyard yeast isolate – strain RM11-1a, OD600, basal, 24 h, primary screen (AID 1177);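 note: cultures grown under basal conditions with no added stressor; test concentration not given here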; details: S. cerevisiae RM11-1a growth, OD600, 24 h; higher = more signal, called active from +8 up or from −8 down
[17] = growth of efflux-deficient E. coli DRC39 – strain DRC39, OD650, 24 h, E. coli filamentation inducers, primary screen (AID 1178);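 note: growth measured as culture turbidity by optical density at 650 nm; test concentration not given here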; details: E. coli DRC39 acrAB, higher = more signal, called active from +8 up or from −8 down
[18] = growth of efflux-deficient E. coli DRC39 – strain DRC39, OD650, 48 h, E. coli filamentation inducers, primary screen (AID 1179);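 note: screen aims at cell division blockers that make cells filament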; details: E. coli DRC39 delta-acrAB growth, higher = more signal, called active from +8 up or from −8 down
[19] = viability profiling in RPMI8226 myeloma cells – cell-based, resazurin fluorescence, basal, 24 h, PK04 Diversity Set, profiling panel (AID 1180); details: higher = more signal;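 note: RPMI8826 multiple myeloma cell line at 5000 cells per well; test concentration not given here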
[20] = target: E3 ubiquitin-protein ligase XIAP (Homo sapiens) (UniProt P98170); assay: small molecules binding XIAP protein – biophysical, small-molecule microarray, fluorescence 635 nm, primary screen (AID 1181); details: higher = more signal;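 note: score merges 667 nm emission and signal to noise over triplicate slides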
E3 ubiquitin-protein ligase XIAP (Homo sapiens), sequence (P98170 whole entry, looked up): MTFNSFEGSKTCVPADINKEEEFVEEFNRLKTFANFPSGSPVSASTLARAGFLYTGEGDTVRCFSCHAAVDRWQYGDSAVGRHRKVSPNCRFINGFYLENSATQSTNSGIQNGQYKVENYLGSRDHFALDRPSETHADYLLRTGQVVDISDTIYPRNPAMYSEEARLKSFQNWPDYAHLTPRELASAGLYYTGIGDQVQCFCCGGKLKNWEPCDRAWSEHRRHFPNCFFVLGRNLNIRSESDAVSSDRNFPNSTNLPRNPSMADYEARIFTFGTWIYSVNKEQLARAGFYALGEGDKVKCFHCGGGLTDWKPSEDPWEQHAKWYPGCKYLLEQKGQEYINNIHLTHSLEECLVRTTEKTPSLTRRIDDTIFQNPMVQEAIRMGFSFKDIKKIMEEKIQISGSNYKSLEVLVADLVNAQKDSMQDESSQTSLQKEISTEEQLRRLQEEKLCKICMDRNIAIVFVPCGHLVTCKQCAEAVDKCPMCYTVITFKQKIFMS

Dihydroorotate dehydrogenase (quinone), mitochondrial (Plasmodium falciparum (isolate 3D7)), sequence (Q08210 whole entry, looked up): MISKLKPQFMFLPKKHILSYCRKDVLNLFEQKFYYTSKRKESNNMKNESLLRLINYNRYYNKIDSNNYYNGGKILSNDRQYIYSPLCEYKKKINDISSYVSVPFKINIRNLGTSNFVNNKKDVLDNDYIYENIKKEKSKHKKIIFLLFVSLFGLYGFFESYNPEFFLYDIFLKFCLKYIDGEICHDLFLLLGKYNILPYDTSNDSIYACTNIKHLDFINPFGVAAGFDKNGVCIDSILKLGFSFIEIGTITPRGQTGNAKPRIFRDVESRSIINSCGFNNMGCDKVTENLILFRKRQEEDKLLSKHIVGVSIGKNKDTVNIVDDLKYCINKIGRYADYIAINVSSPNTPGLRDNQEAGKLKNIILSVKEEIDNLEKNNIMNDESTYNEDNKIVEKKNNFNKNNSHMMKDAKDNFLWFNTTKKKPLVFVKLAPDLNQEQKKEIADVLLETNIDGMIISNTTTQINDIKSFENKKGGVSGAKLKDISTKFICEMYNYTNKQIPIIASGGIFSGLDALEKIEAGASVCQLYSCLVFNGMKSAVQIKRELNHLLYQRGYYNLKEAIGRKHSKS

Row | Compound | z-score [1] | z-score [2] | z-score [3] | z-score [4] | z-score [5] | z-score [6] | z-score [7] | z-score [8] | z-score [9] | z-score [10] | z-score [11] | z-score [12] | z-score [13] | composite z-score [14] | z-score [15] | z-score [16] | z-score [17] | z-score [18] | z-score [19] | composite z-score [20]
1 | CCOC(=O)C1=C[C@@H](c2ccccc2)N(S(=O)(=O)c2ccc(C)cc2)[C@H]1c1ccc(OC)cc1 | -0.841 | -0.0112 | -0.157 | -0.62 | -0.926 | 1.03 | -0.708 (inactive) | 0.692 | -0.441 | 1.63 (inactive) | -0.664 | 1.11 (inactive) | -1.01 (inactive) | -0.668 (inactive) | 0.0236 (inactive) | 0.409 (inactive) | -1.06 (inactive) | -0.834 (inactive) | -1.24 | -0.0428
2 | O=C1O[C@H](c2ccccc2)[C@H](c2ccccc2)N2[C@H]1[C@@H](C(=O)O)[C@]1(C(=O)Nc3ccc(C#CCCO)cc31)[C@H]2c1ccccc1OCCO | -0.0678 | 1.32 | -0.187 | 0.0409 | -0.353 | -0.892 | -0.426 (inactive) | -0.616 | 0.884 | -0.0294 (inactive) | -0.732 | -0.498 (inactive) | 0.716 (inactive) | -0.408 (inactive) | 0.573 (inactive) | 0.626 (inactive) | -0.88 (inactive) | -1.22 (inactive) | 1.5 | 0.177
3 | CN1C2C=C(CCCO)C(C3C(=O)N(C(N)=O)C(=O)C32)C1C1CC1 (stereo not given) | 0.0701 | -0.0683 | 0.592 | 0.0641 | -0.952 | -0.486 | 0.0295 (inactive) | 0.192 | 0.238 | -0.513 (inactive) | -0.444 | 0.796 (inactive) | -0.179 (inactive) | -0.884 (inactive) | -0.341 (inactive) | -0.18 (inactive) | -0.686 (inactive) | -0.743 (inactive) | -0.761 | 0.0361
4 | O=C(NCCN1CCOCC1)[C@@H]1c2ccccc2C(=O)N(C2Cc3ccccc3C2)[C@H]1c1ccc(CO)cc1 | 2.31 | 1.58 | 2.01 | 0.578 | 1.35 | 4.03 | 0.894 (inactive) | -0.647 | 0.291 | 0.326 (inactive) | -0.174 | -0.633 (inactive) | 0.886 (inactive) | -1.79 (inactive) | 0.404 (inactive) | -1.44 (inactive) | 0.638 (inactive) | 1.07 (inactive) | 0.142 | 0.164
5 | CC(C)N1C(=O)C[C@@](C(=O)O)(c2ccc([N+](=O)[O-])cc2)[C@H]1c1ccc(CO)cc1 | 2.22 | -0.246 | 0.74 | 0.389 | 1.1 | 1.52 | 0.546 (inactive) | -0.108 | 0.435 | -0.602 (inactive) | -0.847 | -0.717 (inactive) | 0.305 (inactive) | -1.24 (inactive) | 0.0309 (inactive) | 0.196 (inactive) | 0.732 (inactive) | 0.684 (inactive) | 0.191 | -0.169
6 | C=C(COC)C(=O)CC[C@@H](OC(C)=O)c1cccc(OCCO)c1 | 0.851 | 0.617 | -0.4 | -3.46 | -0.496 | -0.0521 | -0.196 (inactive) | 0.0392 | -0.274 | 0.387 (inactive) | -0.434 | 0.823 (inactive) | -0.0743 (inactive) | 0.0704 (inactive) | -0.329 (inactive) | 1.17 (inactive) | 0.858 (inactive) | 0.503 (inactive) | -0.929 | -0.263
7 | O[C@@H](Cc1ccccc1)[C@@H](/C=C/C1CC1)N(CC#Cc1ccccc1)Cc1ccccc1Br | -0.049 | -0.667 | -0.258 | 0.0144 | -0.353 | -1.79 | -0.344 (inactive) | -0.44 | -0.571 | 1.62 (inactive) | 1.67 | 0.365 (inactive) | 1.14 (inactive) | 0.63 (inactive) | -0.59 (inactive) | 1.43 (inactive) | -0.419 (inactive) | -0.232 (inactive) | 2.14 | 0.339
8 | COCC(=C=CC[C@H](O)c1ccc(OCCO)cc1)CCO | 1.06 | 0.156 | -0.587 | -1.28 | 0.231 | -0.255 | -0.597 (inactive) | 0.854 | 0.464 | 1.01 (inactive) | 0.996 | -0.415 (inactive) | 0.654 (inactive) | -1.15 (inactive) | -0.0342 (inactive) | 0.137 (inactive) | 0.53 (inactive) | 0.209 (inactive) | 0.854 | 0.102
9 | C#CCN([C@@H](Cc1ccccc1)C(=O)OC)[C@@H](/C=C/C1CC1)[C@H](O)Cc1ccccc1 | -1.03 | -0.347 | -1.38 | -3.12 | -2.25 | 0.993 | -0.21 (inactive) | -1.03 | -1.51 | 2.25 (inactive) | 0.454 | -0.0746 (inactive) | 1.4 (inactive) | -0.371 (inactive) | -0.189 (inactive) | 0.0421 (inactive) | -0.622 (inactive) | 0.03 (inactive) | 0.659 | -0.175
